The test in a line: HepG2 cell cytotoxicity, dose response, cytotoxicity control, plate reader, dry powder samples (AID 1159569).

Entries with a potency or affinity are not part of this list. Results filed as inconclusive are left out. The source made the active and inactive calls. How the calls were made is not given here.

As for `OC[C@H]1Nc2ccc(C#Cc3cccnc3)cc2[C@H]2NCC[C@H]21`, the outcome was inactive.

Values taken from PubChem BioAssay AID1159569 (Broad Institute, 2015).
